Screens from PubChem.
AMA1-RON2 inh – disrupts binding of P. falciparum AMA1 to RON2; AID 720542; AlphaScreen AMA1-biotinylated RON2 peptide binding; Potency, µM (highest dose often 58.2 µM), hits mostly inhibitors; actives 0.2% (n = 360,000); further: nearly all actives have a fitted effect of over 45% in size
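AMA1 (3D7) with his tag at 25 nM final met compounds first, then biotinylated RON2 peptide at 25 nM; detection used donor plus acceptor beads, 10 µg/mL apiece, read by AlphaScreen after 30 min at room temperature.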
AmpC detergent – AmpC beta-lactamase inhibition with detergent present; AID 485294; P00811; actives 0.041% (n = 370,000); AmpC hydrolysis of nitrocefin, absorbance 480 nm, 0.01% Triton; Potency, µM (doses to about 114 µM), most hits filed as inhibitors; further: nearly all actives have a fitted effect of over 25% in size
Target sequence (P00811 whole entry, looked up): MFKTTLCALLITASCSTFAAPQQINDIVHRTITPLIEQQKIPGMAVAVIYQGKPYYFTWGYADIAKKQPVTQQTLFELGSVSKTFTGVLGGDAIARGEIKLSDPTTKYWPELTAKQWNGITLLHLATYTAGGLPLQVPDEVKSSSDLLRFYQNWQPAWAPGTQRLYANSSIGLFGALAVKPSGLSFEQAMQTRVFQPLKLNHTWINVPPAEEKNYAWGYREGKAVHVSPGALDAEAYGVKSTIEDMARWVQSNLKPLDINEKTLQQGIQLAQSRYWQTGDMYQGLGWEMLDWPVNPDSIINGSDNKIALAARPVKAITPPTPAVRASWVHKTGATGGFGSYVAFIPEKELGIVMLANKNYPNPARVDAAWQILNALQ
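20 mM phosphate pH 7.0 + 0.01% (detergent screen) or 0.0001% Triton X-100; 5.3 nM AmpC reagent; cpd preinc 15 min RT; nitrocefin (800 uM stock) to start; A480 q20 s × 4 min; Activity was normalised to no-enzyme and no-compound control wells.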
AmpC inh no detg – inhibitors of E. coli AmpC beta-lactamase without detergent. P00811. AmpC nitrocefin hydrolysis, absorbance 480 nm, 0.0001% Triton. Potency, µM (doses to about 57.1 µM), usual class: inhibitors. actives 0.52% (n = 330,000). AID 485341; further: nearly all actives have a fitted effect of over 20% in size
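AmpC (5.3 nM in the dispensed reagent) in 20 mM phosphate pH 7.0 with 0.01% (detergent screen) or 0.0001% Triton X-100 was preincubated with compounds for 15 min at room temperature. Nitrocefin was then added from an 800 uM solution, and hydrolysis was followed at 480 nm.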
CHX counter – counter-screen for Shiga toxin inhibitors: cycloheximide protein synthesis inhibition; max response, %; cell reporter, cycloheximide protein synthesis inhibition counterscreen; actives 12% (n = 300,000); in the data active means max response mostly above about 13%, no sharp cut-off; inactive means mostly below about 14%; further: read at 38.3 µM for the half of the compounds with a filed dose
Shiga inhibitor – Shiga toxin inhibition | Vero cells, Shiga toxin protein synthesis inhibition reporter | inhibition, % at 38.7 µM | actives 9.2% (n = 290,000) | AID 2315; in the data active means inhibition mostly above about 28%, no sharp cut-off; inactive means mostly below about 43%
SARS PLpro yeast – inhibitors of SARS-CoV papain-like protease in yeast | S. cerevisiae expressing SARS-CoV PLpro, growth rescue | Potency, µM (highest dose often 32.9 µM), hits mostly activators | actives 0.19% (n = 330,000) | AID 485353; calls by dose curve; further: nearly all actives have a fitted effect of over 55% in size
A number is an active result; – = inactive; ? = inconclusive; · = no result given; [ ] = another dose, or the depositor's remark. The full list was thinned out, with hits kept by preference. Unless noted, the call rests on the fitted dose curve; in most records, active means well fitted curve in the direction sought with a large enough effect; inconclusive means small, poorly fitted or top-dose-only effect, or another doubt; inactive means no such curve, though single readings can be large; an effect the other way counts as inactive or inconclusive.

SMILES | AMA1-RON2 inh | AmpC detergent | AmpC inh no detg | CHX counter | Shiga inhibitor | SARS PLpro yeast
O=C(O/N=C1\CCS(=O)(=O)c2sccc21)c1ccc(F)cc1 | – | – | – | 37 | 78 | –
COc1ccc(NC(=O)Nc2cc(C)ccc2F)cc1 | – | ? | – | 26.2 | – | –
COCCNC(=O)C1(S(=O)(=O)c2ccccc2)CC=CC1 | – | – | – | 13 | – | –
CN(C)C(=O)CCCc1nc(-c2ccc(Cl)cc2)no1 | – | – | – | 38.3 | 155.7 | –
CC(=O)Nc1ccc(NC(=O)CCc2ccc(C)o2)cc1 | – | – | – | – | – | –
O=C(/C=C/c1cccc(Cl)c1)N1CCC(Cc2ccccc2)CC1 | – | – | – | 12 | 54 | –
Cc1cc(C(=O)CCl)c(C)n1CCc1ccccc1 | ? | – | –[11.4 µM] | – | – | –
Fc1ccccc1N1CCN(c2nc3ccccc3n3nnnc23)CC1 | – | – | – | 14 | – | –
COc1ccccc1-c1nnc(SCC(=O)N2CCCC2)o1 | – | – | – | – | 39.6 | –
COc1cccc(C(=O)Nc2ccccc2NC(=O)c2cccc(OC)c2)c1 | – | – | – | – | · | –
CN(C)CCCN1C(=O)c2oc3ccccc3c(=O)c2C1c1cccs1 (centres undefined) | – | – | – | 22 | 24 | –
CCCCOC(=O)Nc1ccc2c(C)cc(=O)oc2c1 | – | – | – | 52 | 59 | –
O=C(C1CCCN(S(=O)(=O)c2ccc(Br)s2)C1)N1CCN(c2cccc(Cl)c2)CC1 (centres undefined) | · | – | · | · | · | ·
O=C(NCC(c1ccco1)N1CCOCC1)C1CCCCC1 (centres undefined) | – | ? | ? | · | · | –
O=C(NCc1cccs1)C1CC(c2ccc(Cl)cc2)=NO1 (centres undefined) | – | – | – | 13 | – | –
CCOC(=O)NC(=O)CSc1nc2ccccc2[nH]1 | – | – | – | – | – | –
CC(C)c1ccc(-c2cc(C(=O)NN3CCN(C)CC3)c3ccccc3n2)cc1 | – | – | – | 35 | 82 | –
COc1ccc(S(=O)(=O)N(CC(=O)NCCSc2ccc(C)cc2)c2ccc(C)cc2)cc1 | · | – | · | · | · | ·
COc1ccc(C(=O)OCC(=O)N2C(C)CCCC2C)cc1S(=O)(=O)N1CCOCC1 (centres undefined) | – | · | – | · | · | –
Cc1ccc(C(=O)c2c(NC(=O)c3cccnc3)sc3c2CCCC3)cc1 | ? | – | – | – | – | –
CN(C)c1cccc(NC(=O)CCc2ccccc2)c1 | – | – | – | 18.0 | 67.7 | –
C/C(=N\Nc1nc2ccccc2[nH]1)c1ccc(C)o1 | – | ? | – | 38 | 30 | –
Cc1ccc(-c2nn(-c3ccccc3)cc2NC(=O)CCl)cc1 | – | ? | – | 41 | – | –
c1ccc(-c2ncc3ccccn23)cc1 | – | – | – | 15 | – | –
CCOc1ccccc1Nc1nnc(-c2cc3cc(OC)ccc3oc2=O)s1 | · | – | · | · | · | ·
SMILES | AMA1-RON2 inh | AmpC detergent | AmpC inh no detg | CHX counter | Shiga inhibitor | SARS PLpro yeast
O=C(Cn1ccc2cc(S(=O)(=O)N3CCCCCC3)ccc21)NCCc1ccc(Cl)cc1 | · | – | · | · | · | ·
Cc1ccc2cc(/C=N/NC(=O)[C@H](C)NC(=O)OC(C)(C)C)c(Cl)nc2c1 | –[2.32 µM] | – | – | – | – | –
O=C(Nc1ccc2c(c1)OCO2)N1CCN(S(=O)(=O)c2ccc(Cl)cc2)CC1 | – | – | – | – | – | –
Cc1ccc(NC(=O)CCSc2nnc(C)o2)cc1 | – | – | – | – | – | –
COc1ccc(C(O)c2nc(/C=C/c3ccc(C(F)(F)F)cc3)cs2)cc1 (centres undefined) | – | · | · | · | · | ·
O=C(COc1ccccc1)n1nc(-c2ccc(Cl)cc2)nc1NCc1ccco1 | – | – | – | 48 | 26 | –
COc1ccc(S(=O)(=O)Nc2cccc(S(=O)(=O)N(C)C)c2)cc1[N+](=O)[O-] | – | · | · | · | · | ·
O=C1C2C(C(=O)N1/N=C/c1cc([N+](=O)[O-])c(O)cc1O)C1C=CC2C12CC2 (centres undefined) | – | – | – | – | – | –
CCc1ccccc1-n1c(SCC(=O)NC)nnc1-c1cccnc1 | – | 35µM | – | – | – | –
O=C(OCc1cc([N+](=O)[O-])cc2c1OCOC2)c1ccc2ccccc2n1 | – | – | – | – | – | –
O=C(Nc1cccc([N+](=O)[O-])c1)c1ccc(CN2CCOCC2)cc1 | – | – | – | 39 | 85 | –
Cc1ccc(/C=N/N2C(=O)C3C(C2=O)C2C=CC3C23CC3)o1 (centres undefined) | – | – | – | 18 | – | –
CC(C)N(Cc1nccn1C)C(=O)c1cc(COc2ccc3ncccc3c2)on1 | – | – | – | – | – | –
Nc1nc(SCC(=O)NCc2ccc3c(c2)OCO3)n[nH]1 | – | – | –[2.29 µM] | – | – | –
Cc1cc(C)n2c(Br)c(CSc3nc4ccccc4s3)nc2n1 | – | – | – | 33.9 | – | ?
CCCCOc1ccc(C(=O)N2CCC(C)CC2)cc1 | – | – | – | – | – | –
Cc1ccc(Nc2nnc(SCc3cc(=O)n4ccsc4n3)s2)c(C)c1 | – | – | – | – | – | –
Cc1cccc(NC(=O)CCc2ccccc2)c1 | – | – | – | 54.4 | – | –
O=C(/C=C(\O)c1ccccc1)C(=O)NNC(=O)c1ccccc1[N+](=O)[O-] | – | ? | – | 17 | 71 | –
Cc1ccc(OCC(=O)Nc2cccc(C)n2)c(C)c1 | – | ? | – | 36 | 77 | –
COc1cc2c(cc1OC)C(=O)C(CC1CCN(Cc3ccccc3)CC1)C2 (centres undefined) | – | – | – | – | – | –
Cc1ccc(OCC(=O)Nc2ccc3c(c2)CCC3)c([N+](=O)[O-])n1 | – | – | –[11.4 µM] | 40 | 67 | –
COc1cc(NS(=O)(=O)c2ccc(NC(=S)NC(=O)/C=C/c3ccco3)cc2)ncn1 | ? | – | – | – | – | –
COc1ccc(CNC(=S)N/N=C/c2ccc(O)c(OC)c2)cc1 | – | – | – | – | – | –
CCN(CC)c1ccc(/C=N/NC(=O)c2cccc(S(=O)(=O)Nc3ccccc3OC)c2)c(O)c1 | – | – | – | – | – | 1.8µM
SMILES | AMA1-RON2 inh | AmpC detergent | AmpC inh no detg | CHX counter | Shiga inhibitor | SARS PLpro yeast
CC1CCN(C(=S)NCCc2ccccc2)CC1 | – | – | – | 30 | 82 | –
CC(C)(C)c1ccc(N2C(=O)CC(c3ccccc3)C2=O)cc1 (centres undefined) | – | – | – | – | – | –
O=C(Nc1ccc(S(=O)(=O)N2CCOCC2)cc1)c1cccc([N+](=O)[O-])c1 | – | – | – | – | – | –
Cc1ccc(S(=O)(=O)N(C)CC(=O)O/N=C(\N)c2ccccn2)cc1 | – | – | – | – | – | –
CN(C)c1ccc(C=Nc2ccccc2C(N)=O)cc1 | – | – | – | 26 | – | –
O=[N+]([O-])c1cc([N+](=O)[O-])c(Oc2ccc(F)cc2)cc1NN1CCCCC1 | – | – | – | – | – | –
CCOc1ccc(NC(=O)Nc2nc3ccc(S(C)(=O)=O)cc3s2)cc1 | – | ? | – | – | – | –
O=C(NC(=S)Nc1nc2c(s1)CCCC2)c1ccc(C(=O)c2ccccc2)cc1 | – | – | – | – | – | –
CCOC(=O)[C@]12CCC=C1N(Cc1cccc3ccccc13)C(=O)[C@H](CC(=O)NCCC(C)C)C2 | – | · | · | · | · | ·
